Six compounds from PubChem BioAssay AID1572 (National Center for Advancing Translational Sciences (NCATS), 2009) can be followed below.

Each structure is given as a SMILES string. Inconclusive results are not listed. The source made the active and inactive calls. Calls come from the whole dose curve; as a rule, active = well fitted curve in either direction with a large enough effect; inconclusive = small, poorly fitted or top-dose-only effect; inactive = flat fitted curve, though single readings scatter.

The test is described as follows: Total Fluorescence Confirmation Counterscreen for Inhibitors of the Interaction of Thyroid Hormone Receptor and Steroid Receptor Coregulator 2. As to conditions: Texas Red total fluorescence, TRbeta/SRC2 FP artifact counterscreen; series mostly up to 92.2 µM; total fluorescence change, both ways: at the top concentration. The text has this: NIH Molecular Libraries Probe Production Network [MLPCN] NIH Chemical Genomics Center [NCGC] MLPCN Grant: DK058080 Assay Provider: R. Kip Guy, St. Jude Children's Research Hospital NCGC Assay Overview: Thyroid receptor (TR) regulates many homeostatic processes including basal metabolism, cardiovascular function, body weight, and lipid trafficking. TR modulators are potential therapeutics for obesity and hyperlipidemias but current thyroid analogs have undesirable side effects, particularly cardiac stimulation. To identify inhibitors that specifically prevent the interaction of TR with the steroid receptor coregulator 2 (SRC2), a fluorescence polarization assay was screened. This assay detects interaction of the ligand-binding domain of human TRbeta with a Texas Red labeled SRC2 peptide, corresponding to a 20 amino acid region of the nuclear receptor interaction domain (Arnold et al., 2006). Total fluorescence (555 nm excitation and 632 nm emission) was measured to identify potential fluorescent and light absorbing compounds. Such compounds may be artifacts that interfere with the fluorescence polarization assay. This assay is a confirmation assay for AID 1479. Arnold, L. A.; Estebanez-Perpina, E.; Togashi, M.; Shelat, A.; Ocasio, C. A.; McReynolds, A. C.; Nguyen, P.; Baxter, J. D.; Fletterick, R. J.; Webb, P.; Guy, R. K. A high-throughput screening method to identify small molecule inhibitors of thyroid hormone receptor coactivator binding. Sci STKE 2006, p 13.
NCGC Assay Protocol Summary: For screening, 5 uL/well 0.6 uM TRbeta and 20 nM SRC2 Texas Red in protein buffer (20mM Tris hydrochloride, 100mM NaCl, 10% glycerol, 1mM EDTA, 0.01% NP-40, 1mM DTT, 1uM T3 and 5% DMSO) was dispensed into black solid 1536-well plates (Grenier) using a solenoid-based dispenser. Following transfer of 23 nL compound or DMSO vehicle by a pin tool, the plates were centrifuged 15 s at 1000 RPM and incubated 5 hr at ambient temperature. The plates were read by an Envision (Perkin Elmer) to detect fluorescence polarization of SRC2 Texas Red (555 nm excitation and 632 nm emission). Data were normalized to unbound (all components except TRbeta) and bound SRC2 Texas Red controls. Total fluorescence (TF) was calculated as follows: TF = S + 2P where S and P are fluorescence readings in the parallel and perpendicular channels, respectively. In this assay, we provide % activity data for each concentration as well as potencies for the active compounds.
(In general: A counterscreen serves to expose hits that act by an unwanted route or on another target.)
Turning to `COP(=S)(OC)Oc1ccc([N+](=O)[O-])cc1`, the “total fluorescence change, both ways” value is 8.92% [at 184 µM] (inactive).

On to `CCCCCn1c(N)c(C(=O)NCc2cccs2)c2nc3ccccc3nc21`, for which the “total fluorescence change, both ways” value was 6.05% (inactive).

As to `CN1CC[C@@]2(C)c3cc(O)ccc3N(C)C2O1` (stereo partly specified), the “total fluorescence change, both ways” value was 1.51% [at 184 µM] (inactive).

With `Cc1[nH]n(-c2ccccc2)c(=O)c1C(c1ccc([N+](=O)[O-])cc1)c1c(C)[nH]n(-c2ccccc2)c1=O`, the “total fluorescence change, both ways” value was -23.2% (inactive).

Consider `O=C(O)CC1OCC=C2CN3CCC45C6=CC(=O)C(=O)C([N+](=O)[O-])=C6NC4C1C2CC35` (stereo unspecified), for which the compound was called inactive.

As for `CCn1nc(-c2cccs2)nc2c(=O)n(C)c(=O)nc1-2`, the “total fluorescence change, both ways” value was -0.774% (inactive).
